Results filed as inconclusive are left out. Calls of active or inactive are those of the source. Unless noted, calls follow the shape of the dose curve; as a rule, active = well fitted curve in the direction sought with a large enough effect in the repeat runs; inconclusive = weak or mixed curves; inactive = no such curve, though single readings can be large; an effect the other way counts as inactive or inconclusive.

A short description of assay [1]: qHTS assay to identify small molecule antagonists of the glucocorticoid receptor (GR) signaling pathway - cell viability counter screen (AID 720693; also: nearly all actives have a fitted effect of over 55% in size). (In general: In qHTS, concentration-response curves come from the screen itself.)
Assay [2] in a line: qHTS assay for identifying genotoxic compounds that show differential cytotoxicity against isogenic chicken DT40 cell lines with known DNA damage response pathways - wild type cell line (AID 743012). Also: nearly all actives have a fitted effect of over 60% in size. Also: potency is read from the fitted curve at half-maximal effect. Summed up: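 Viability by ATP luminescence (CellTiter-Glo, 30 min RT) after 40 h compound treatment at 37 C/5% CO2, using 300 parental DNA repair-proficient DT40 cells per well.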

The nature of assay [3]: qHTS assay for identifying genotoxic compounds that show differential cytotoxicity against isogenic chicken DT40 cell lines with known DNA damage response pathways - Rev3 mutant cell line (AID 743014). Also: nearly all actives have a fitted effect of over 55% in size. Also: potency is read from the fitted curve at half-maximal effect.
Assay [4] can be described thus: qHTS assay for identifying genotoxic compounds that show differential cytotoxicity against isogenic chicken DT40 cell lines with known DNA damage response pathways - Rad54/Ku70 mutant cell line (AID 743015). Also: potency is read from the fitted curve at half-maximal effect; nearly all actives have a fitted effect of over 60% in size.
Assay [5] can be described thus: qHTS assay to identify small molecule antagonists of the thyroid receptor (TR) signaling pathway - cell viability counter screen (AID 743064). Also: nearly all actives have a fitted effect of over 50% in size. Also: potency is read from the fitted curve at half-maximal effect. Summed up:
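In-well cytotoxicity read by CellTiter-Fluor (30 min, 37 C) following 23.5 h exposure of GH3 cells bearing a TRE-luciferase sensor. Compounds were added alongside 1 nM (final) T3 to drive TR transactivation.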

The nature of assay [6]: qHTS assay to identify small molecule antagonists of the thyroid receptor (TR) signaling pathway (AID 743065). Also: nearly all actives have a fitted effect of over 55% in size. Also: potency is read from the fitted curve at half-maximal effect. The essentials: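 GH3.TRE-Luc rat pituitary cells (two TREs driving luciferase) were dosed with compound, then stimulated with 1 nM T3 (final) for 23.5 h at 37 C. ONE-Glo luminescence was the read-out, with CellTiter-Fluor fluorescence as the cytotoxicity counter-screen.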

The nature of assay [7]: qHTS assay to identify small molecule antagonists of the estrogen receptor alpha (ER-alpha) signaling pathway - cell viability counter screen (AID 743074; calls by dose curve;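 also: HEK293 cells carrying ER-alpha-UAS-bla reporter stimulated with 17beta-estradiol; nearly all actives have a fitted effect of over 45% in size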).
Assay [8] addresses Estrogen receptor (Homo sapiens) (UniProt P03372). In words: qHTS assay to identify small molecule agonists of the estrogen receptor alpha (ER-alpha) signaling pathway (AID 743075; calls by dose curve;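 also: HEK293 GripTite cells with ER-alpha and UAS-driven beta-lactamase reporter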).
Assay [9] in a line: qHTS assay to identify small molecule antagonists of the estrogen receptor alpha (ER-alpha) signaling pathway using the BG1 cell line (AID 743080; calls by dose curve;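 also: BG1 cells stimulated with 17beta-estradiol alongside compound; series mostly up to about 70 µM; nearly all actives have a fitted effect of over 25% in size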). The essentials: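 After 5 days in phenol-red-free 10% charcoal-stripped FBS medium, BG1-Luc-4E2 cells were seeded, left 24 h at 37 C, co-treated with compounds and 17beta-estradiol for 21.5 h, then assayed for viability and luciferase.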

The nature of assay [10]: qHTS assay to identify small molecule antagonists of the androgen receptor (AR) signaling pathway - cell viability counter screen (AID 743033; also: nearly all actives have a fitted effect of over 45% in size).
Assay [11] has as its target Androgen receptor (Homo sapiens) (UniProt P10275). In words: qHTS assay to identify small molecule agonists of the androgen receptor (AR) signaling pathway (AID 743036; active = well fitted activation curve with a large enough effect in the signal ratio in the repeat runs, with a control signal flat, not every such curve was filed as active; the % refers to the signal ratio). Summed up: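 Activation was read as beta-lactamase FRET signal from LiveBLAzer B/G substrate, added for 2 h at room temperature. Before that, GeneBLAzer AR-UAS-bla GripTite (HEK293) cells had 16 h compound exposure at 37C.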

Assay [12] has the same target. In words: qHTS assay to identify small molecule agonists of the androgen receptor (AR) signaling pathway using the MDA cell line (AID 743040; also: nearly all actives have a fitted effect of over 20% in size). The essentials: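 Luciferase read-out, ONE-Glo, 30 min RT. Cells: MDA-kb2 AR-luc, MMTV promoter with AR and GR response elements. Compound exposure 16 h, 37C, 0% CO2, after 5 h pre-incubation. qHTS agonist mode.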
A short description of assay [13]: qHTS assay to identify small molecule antagonists of the androgen receptor (AR) signaling pathway using the MDA cell line - cell viability counter screen (AID 743041; also: nearly all actives have a fitted effect of over 45% in size; also: potency is read from the fitted curve at half-maximal effect). Summed up: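 Cytotoxicity counter screen: MDA-kb2 AR-luc cells, compound + R1881, 16 h, 37C, 0% CO2; CellTiter-Fluor added at 15.5 h, fluorescence read after 30 min.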
Assay [14] addresses Androgen receptor (Homo sapiens) (UniProt P10275). In words: qHTS assay to identify small molecule antagonists of the androgen receptor (AR) signaling pathway using the MDA cell line (AID 743042; also: nearly all actives have a fitted effect of over 55% in size; also: potency is read from the fitted curve at half-maximal effect). The essentials:
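MDA-kb2 breast carcinoma cells carrying MMTV-luciferase (AR/GR responsive) were co-treated with compounds and the agonist R1881 for 16 h at 37C. Inhibition read as ONE-Glo luminescence; CellTiter-Fluor fluorescence measured in parallel for cytotoxicity.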

Assay [15] can be described thus: qHTS assay to identify small molecule antagonists of the estrogen receptor alpha (ER-alpha) signaling pathway using the BG1 cell line - cell viability counter screen (AID 743081).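 Also: compound given together with 17beta-estradiol as the ER stimulus; nearly all actives have a fitted effect of over 45% in size.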 Also: potency is read from the fitted curve at half-maximal effect.
The target in assay [16] is Aromatase (Homo sapiens) (UniProt P11511). In words: qHTS assay to identify aromatase inhibitors (AID 743083).
Chain of Aromatase (Homo sapiens) (P11511 whole entry, looked up): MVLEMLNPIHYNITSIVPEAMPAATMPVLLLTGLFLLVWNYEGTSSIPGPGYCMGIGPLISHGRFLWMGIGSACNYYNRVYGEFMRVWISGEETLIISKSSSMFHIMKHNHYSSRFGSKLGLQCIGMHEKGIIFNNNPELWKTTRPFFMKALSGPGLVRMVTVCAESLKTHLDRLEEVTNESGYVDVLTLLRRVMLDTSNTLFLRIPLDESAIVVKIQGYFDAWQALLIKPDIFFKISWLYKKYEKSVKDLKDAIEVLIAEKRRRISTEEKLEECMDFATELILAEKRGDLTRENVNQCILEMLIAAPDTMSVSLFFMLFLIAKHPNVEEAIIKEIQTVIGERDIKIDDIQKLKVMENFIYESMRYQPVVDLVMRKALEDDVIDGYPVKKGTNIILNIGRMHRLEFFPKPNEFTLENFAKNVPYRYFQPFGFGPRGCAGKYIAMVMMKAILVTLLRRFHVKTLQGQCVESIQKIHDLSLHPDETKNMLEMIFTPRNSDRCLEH
In assay [17] the test system is thyroid hormone receptor (rat, GH3 cells). In words: qHTS assay to identify small molecule agonists of the thyroid receptor (TR) signaling pathway (AID 743066; calls by dose curve).
The target in assay [18] is Estrogen receptor (Homo sapiens) (UniProt P03372). In words: qHTS assay to identify small molecule agonists of the estrogen receptor alpha (ER-alpha) signaling pathway using the BG1 cell line (AID 743079). Also: nearly all actives have a fitted effect of over 20% in size.
Chain of Estrogen receptor (Homo sapiens) (P03372 whole entry, looked up): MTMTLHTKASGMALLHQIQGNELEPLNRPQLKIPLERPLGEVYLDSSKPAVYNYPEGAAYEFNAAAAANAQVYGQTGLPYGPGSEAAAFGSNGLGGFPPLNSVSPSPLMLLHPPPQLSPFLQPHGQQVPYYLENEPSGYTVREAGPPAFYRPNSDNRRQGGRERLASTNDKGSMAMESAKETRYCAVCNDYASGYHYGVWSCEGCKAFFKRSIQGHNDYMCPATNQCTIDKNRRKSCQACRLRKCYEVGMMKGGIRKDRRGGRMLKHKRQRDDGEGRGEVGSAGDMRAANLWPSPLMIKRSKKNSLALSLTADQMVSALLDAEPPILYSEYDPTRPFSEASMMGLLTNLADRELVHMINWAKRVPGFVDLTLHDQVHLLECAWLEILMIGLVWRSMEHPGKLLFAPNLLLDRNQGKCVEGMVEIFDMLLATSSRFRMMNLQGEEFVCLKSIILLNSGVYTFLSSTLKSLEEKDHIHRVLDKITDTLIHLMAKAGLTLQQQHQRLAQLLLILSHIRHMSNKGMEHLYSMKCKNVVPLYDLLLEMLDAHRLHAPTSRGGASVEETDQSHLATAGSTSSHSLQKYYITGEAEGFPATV
Assay [19] addresses Androgen receptor (Homo sapiens) (UniProt P10275). In words: qHTS assay to identify small molecule antagonists of the androgen receptor (AR) signaling pathway (AID 743035; active = well fitted inhibition curve with a large enough effect in the signal ratio in the repeat runs, not every such curve was filed as active; the % refers to the signal ratio; also: potency is read from the fitted curve at half-maximal effect). The essentials: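 Antagonist mode: AR-bla HEK293 cells co-treated with test compounds and agonist R1881 for 16 h at 37C, 5% CO2. Beta-lactamase activity read as FRET fluorescence after 2 h room-temperature substrate loading.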

The target in assay [20] is Estrogen receptor (Homo sapiens) (UniProt P03372). In words: qHTS assay to identify small molecule antagonists of the estrogen receptor alpha (ER-alpha) signaling pathway (AID 743069; active = well fitted curve in the direction sought with a large enough effect in the signal ratio in the repeat runs, not every such curve was filed as active; the % refers to the signal ratio). Summed up:
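Beta-lactamase FRET fluorescence is read after 2 hr at room temperature with LiveBLAzer B/G substrate. Before that, ER-alpha-bla HEK293 cells sit 4 hr after plating, then receive compound plus 17beta-estradiol and incubate 18 hr at 37C.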

Chain of Androgen receptor (Homo sapiens) (P10275 whole entry, looked up): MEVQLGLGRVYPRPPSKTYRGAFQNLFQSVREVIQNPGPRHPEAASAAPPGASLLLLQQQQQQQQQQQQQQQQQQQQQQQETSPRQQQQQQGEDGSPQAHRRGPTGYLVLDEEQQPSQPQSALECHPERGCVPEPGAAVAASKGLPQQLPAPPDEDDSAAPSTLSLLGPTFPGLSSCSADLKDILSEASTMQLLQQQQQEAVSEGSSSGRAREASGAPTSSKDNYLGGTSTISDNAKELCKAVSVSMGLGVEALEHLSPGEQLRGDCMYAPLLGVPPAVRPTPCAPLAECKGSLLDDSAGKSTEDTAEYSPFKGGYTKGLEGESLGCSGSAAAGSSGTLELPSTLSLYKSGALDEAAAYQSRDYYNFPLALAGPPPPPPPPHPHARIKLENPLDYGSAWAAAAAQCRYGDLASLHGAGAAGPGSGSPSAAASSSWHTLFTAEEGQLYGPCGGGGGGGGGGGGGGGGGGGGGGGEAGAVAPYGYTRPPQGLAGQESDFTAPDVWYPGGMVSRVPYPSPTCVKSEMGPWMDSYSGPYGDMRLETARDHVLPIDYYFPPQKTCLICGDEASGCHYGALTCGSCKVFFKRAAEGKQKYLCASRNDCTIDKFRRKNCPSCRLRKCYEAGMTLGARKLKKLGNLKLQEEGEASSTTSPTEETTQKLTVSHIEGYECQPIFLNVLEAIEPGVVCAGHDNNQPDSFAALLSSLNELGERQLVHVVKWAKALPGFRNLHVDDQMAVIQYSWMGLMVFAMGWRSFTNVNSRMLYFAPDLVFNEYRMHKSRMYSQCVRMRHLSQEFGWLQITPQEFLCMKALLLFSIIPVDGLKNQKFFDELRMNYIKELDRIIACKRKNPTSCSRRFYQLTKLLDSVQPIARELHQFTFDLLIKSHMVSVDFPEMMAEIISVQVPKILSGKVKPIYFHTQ

As for `CN1C[C@H](CNC(=O)OCc2ccccc2)C[C@@H]2c3cccc4c3c(cn4C)C[C@H]21`, the Potency result in assay [1], in assay [7], in assay [8] and in assay [9] was “inactive” throughout. In addition, the Potency was 5.96 µM (active) in assay [2]; 8.41 µM (active) in assay [3]; 8.41 µM (active) in [4]; 9.44 µM (active) in assay [5]; 10.6 µM (active) in [6].

As for `S=C=NCc1ccccc1`, the Potency result in assay [1], in assay [2], in [3], in assay [10], in assay [12] and in assay [13] was “inactive” throughout. The Potency result in [14], in [5], in assay [7], in assay [15] and in assay [16] was “inactive” in each case. In assay [11], the outcome was inactive.

On to `O=C(NC(=O)c1c(F)cccc1F)Nc1ccc(OC(F)(F)C(F)OC(F)(F)F)c(Cl)c1` (centres undefined), for which the Potency entry in assay [1], in assay [10], in assay [13], in assay [5], in [6] and in [17] was “inactive” throughout. Moreover, the Potency entry in assay [7], in [18], in assay [9], in assay [15] and in assay [16] was “inactive” in each case. For the same compound, the Potency in [2] is 6.68 µM (active); in assay [3], 4.22 µM (active).

As to `COc1ccc(-c2ccccc2)cc1NNC(=O)OC(C)C`, the Potency entry in [1], in assay [12], in [13], in assay [17], in assay [8] and in [15] was “inactive” each time. The Potency entry in assay [16] is “inactive”. Further, the Potency in assay [2] is 63.7 µM (active); in assay [3] it was 71.5 µM (active); in assay [19], 51 µM (active); in assay [14] it was 71.5 µM (active); in assay [6], 71.5 µM (active).

Regarding `NC(=O)CI`, the Potency entry in [1], in assay [2], in assay [3], in assay [10], in assay [13] and in assay [5] was “inactive” each time. Besides, the Potency result in [6], in [17], in assay [20], in assay [7], in assay [8] and in [18] was “inactive” each time. Further, the Potency entry in [9], in [15] and in assay [16] was “inactive” in each case.

`Nc1nc(=S)[nH][nH]1`: the Potency result in assay [1], in assay [2], in assay [10], in [13], in [5] and in assay [6] was “inactive” throughout. Further, the Potency entry in assay [17], in assay [20], in [7], in assay [8], in assay [18] and in assay [9] was “inactive” each time. For the same compound, the Potency entry in [15] and in [16] was “inactive” each time. For the same compound, the Potency in assay [3] is 48.6 µM (active).

Consider `C[C@@H]1CC[C@H]2[C@@H](C)C(=O)O[C@@H]3O[C@@]4(C)CC[C@@H]1[C@]32OO4`, for which the Potency result in assay [1], in [12], in assay [17], in assay [7] and in assay [15] was “inactive” each time. The Potency in assay [2] was 0.422 µM (active); in assay [3], 0.473 µM (active); in assay [19], 1.69 µM (active); in assay [14], 1.33 µM (active); in assay [5], 5.96 µM (active); in [6], 2.37 µM (active). Besides, the outcome in assay [11] was inactive.

For the compound `CCOc1nc(F)cc2nc(S(=O)(=O)Nc3c(Cl)cccc3Cl)nn12`, the Potency result in assay [1], in assay [2], in assay [3], in assay [10], in assay [13] and in assay [5] was “inactive” throughout. The Potency result in assay [6], in [17], in assay [20], in [7], in assay [8] and in assay [18] was “inactive” throughout. Also, the Potency entry in assay [9], in [15] and in assay [16] was “inactive” each time.

Consider `COC1=CC(=O)O[C@@H](CCc2ccccc2)C1`, for which the Potency result in assay [1], in assay [2], in assay [3], in assay [10], in assay [12] and in assay [13] was “inactive” in each case. The Potency entry in [14], in assay [5], in assay [6], in assay [17], in assay [7] and in assay [15] was “inactive” each time. Moreover, the Potency result in [16] was “inactive”.

As for `C[C@H]1CNCCc2ccc(Cl)cc21`, the Potency entry in assay [1], in [10], in [5], in [6], in assay [17] and in assay [20] was “inactive” throughout. The Potency result in [7], in assay [8], in assay [18], in assay [9], in assay [15] and in assay [16] was “inactive” each time. The Potency was 26.6 µM (active) in assay [2] and 13.3 µM (active) in assay [3].

With `COC(=O)c1cncn1C(C)c1ccccc1` (centres undefined), the Potency result in assay [1], in [2], in assay [3], in assay [10], in assay [13] and in assay [5] was “inactive” each time. Further, the Potency result in assay [6], in [17], in assay [20], in [7], in assay [8] and in assay [18] was “inactive” throughout. The Potency entry in assay [9], in [15] and in [16] was “inactive” throughout.

For `CC1CC(CC2CCC(N)C(C)C2)CCC1N` (centres undefined), the Potency result in [1], in assay [10], in assay [12], in assay [14], in assay [17] and in assay [20] was “inactive” each time. Also, the Potency result in [7], in assay [8], in assay [18] and in assay [16] was “inactive” in each case. The Potency in [2] is 7.82 µM (active); in [3], 2.47 µM (active); in [13] it was 31.1 µM (active); in assay [15], 31.1 µM (active). Further, in assay [11], the call was inactive.

Regarding `COC(C)(C)CCC[C@H](C)C/C=C/C(C)=C/C(=O)OC(C)C`, the Potency entry in assay [1], in assay [12], in assay [17], in assay [7], in assay [15] and in assay [16] was “inactive” in each case. For the same compound, the Potency in assay [2] is 21.7 µM (active); in [3], 24.3 µM (active); in [6], 61.1 µM (active). The outcome in assay [11] was inactive.

Consider `ClCc1ccccc1`, for which the Potency entry in [1], in [2], in assay [3], in [10], in [5] and in [6] was “inactive” throughout. Further, the Potency result in [17], in [20], in assay [7], in [8], in assay [18] and in assay [9] was “inactive” in each case. Further, the Potency result in [15] and in assay [16] was “inactive” each time.

Take `CC(Cl)Cl`: the Potency entry in assay [1], in assay [2], in assay [3], in assay [10], in assay [5] and in assay [6] was “inactive” in each case. Also, the Potency entry in [17], in [20], in [7], in assay [8], in assay [9] and in assay [15] was “inactive” in each case. In addition, the Potency result in [16] is “inactive”.

As to `CCCCC(CC)COP(=O)(Oc1ccccc1)Oc1ccccc1` (centres undefined), the Potency entry in assay [1], in assay [2], in assay [10], in assay [19], in assay [12] and in assay [13] was “inactive” in each case. The Potency result in assay [14], in [17], in assay [20], in [7], in [8] and in assay [18] was “inactive” throughout. Also, the Potency result in assay [9], in [15] and in assay [16] was “inactive” in each case. Also, the Potency in assay [3] was 48.6 µM (active). Also, the compound was classed as inactive in assay [11].

`O=C(OC1CCCCC1)c1ccccc1C(=O)OC1CCCCC1`: the Potency entry in [1], in [13], in [17], in assay [7], in assay [8] and in [18] was “inactive” each time. Moreover, in assay [15], the Potency entry is “inactive”. Further, the Potency is 28.8 µM (active) in assay [2], 22.9 µM (active) in assay [3] and 72.3 µM (active) in assay [6].
